KinaseGlo FLuc: counter-screen: inhibitors of Kinase-Glo firefly luciferase | Q27757 | Kinase-Glo luciferase, ATP luminescence, 8 min | Potency, µM (series often up to 38.3 µM), without a hit: at the highest dose activity change, negative = inhibition, usual class: inhibitors | 0.28% of 200,000 active | AID 1379; further: nearly all actives have a fitted effect of over 60% in size
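Recombinant Kinase-Glo luciferase, 10 uM ATP (linear range), luciferin; imidazole pH 7.2 / KCl / MgCl2 / Tween / BSA buffer; 8 min RT; luminescence.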
HPGD inh: HPGD (human) dehydrogenase inhibition; purified HPGD, NADH fluorescence kinetic, PGE2 substrate; Potency, µM, for the others: at the highest dose activity change, negative = inhibition, hits mostly inhibitors; 4.3% of 150,000 active; AID 894; active means well fitted inhibition curve with a large enough effect, not every such curve was filed as active; inconclusive means small, poorly fitted or top-dose-only effect, or another doubt; inactive means no such curve, though single readings can be large or run the other way
Target sequence (P15428 whole entry, looked up): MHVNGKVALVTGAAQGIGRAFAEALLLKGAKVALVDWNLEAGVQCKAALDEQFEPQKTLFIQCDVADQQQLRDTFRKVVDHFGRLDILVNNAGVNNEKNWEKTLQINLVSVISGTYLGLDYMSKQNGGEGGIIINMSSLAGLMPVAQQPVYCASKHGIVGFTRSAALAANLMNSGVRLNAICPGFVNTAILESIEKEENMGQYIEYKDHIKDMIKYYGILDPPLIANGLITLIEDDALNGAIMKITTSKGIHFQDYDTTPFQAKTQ
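20 nM HPGD preincubated 15 min at room temperature with compound in 50 mM Tris-HCl pH 8, 0.01% Tween 20. Started with 1 mM NAD+ and 30 uM prostaglandin E2; NADH fluorescence (360/450 nm) read 5 times over 30-s intervals, last minus first.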
LMNA splice mod: changes lamin A minigene splicing in HeLa cells. Potency, µM (top dose mostly 46.1 µM), without a hit: top-dose ratio change, negative = inhibition, most hits filed as inhibitors. 0.01% of 200,000 active. HeLa LMNA splicing GFP/RFP minigene ratio, 48 h. AID 1487; active means well fitted inhibition curve with a large enough effect in the signal ratio, with a control signal flat, not every such curve was filed as active; inconclusive means small, poorly fitted or top-dose-only effect, or effect the other way, or a change in a side signal; the % refers to the signal ratio
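S3 HeLa cells stably expressing lamin A-EGFP splicing minigene plus DsRed2, 600 cells/well, 48 h compound exposure at 37C. Laser-scanning cytometry; analysed as GFP (500-530 nm)/RFP (575-640 nm) total intensity ratio; 0.5% DMSO vehicle.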
IMPase Li cell: IMPase inhibition in cells with lithium potentiation | CHO-M1 cells, IP1 TR-FRET (IP-One), carbachol + lithium | Potency, µM (doses to about 59.4 µM), without a hit: at the top dose activity, negative = IMPase inhibition, hits mostly inhibitors | 0.35% of 210,000 active;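 further: IP1 builds up when IMPase is blocked and the TR-FRET signal falls; plate controls were basal vehicle for no effect and high inhibitor control for full effect; nearly all actives have a fitted effect of over 50% in size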
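CHO cells stably expressing M1 receptor (2000/well, cultured 16–30 h) treated 30 min at 37C with compound plus low lithium. Cytosolic IP1 by TR-FRET (665/620 ratio and 620 channel) after 10 min lysis; AC50 by Hill fit.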
ALDH1A1 inh: blocks purified human ALDH1A1 activity; P00352; Purified ALDH1A1, NADH fluorescence, propionaldehyde substrate; Potency, µM (top dose mostly 75.3 µM), for inactives: at the highest dose activity, negative = inhibition, actives largely listed as inhibitors; 7.3% of 220,000 active; AID 1030; active means well fitted inhibition curve with a large enough effect, not every such curve was filed as active; inconclusive means small, poorly fitted or top-dose-only effect, or another doubt; inactive means no such curve, though single readings can be large or run the other way;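 further: plate controls were no enzyme wells and a reference inhibitor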
Target sequence (P00352 whole entry, looked up): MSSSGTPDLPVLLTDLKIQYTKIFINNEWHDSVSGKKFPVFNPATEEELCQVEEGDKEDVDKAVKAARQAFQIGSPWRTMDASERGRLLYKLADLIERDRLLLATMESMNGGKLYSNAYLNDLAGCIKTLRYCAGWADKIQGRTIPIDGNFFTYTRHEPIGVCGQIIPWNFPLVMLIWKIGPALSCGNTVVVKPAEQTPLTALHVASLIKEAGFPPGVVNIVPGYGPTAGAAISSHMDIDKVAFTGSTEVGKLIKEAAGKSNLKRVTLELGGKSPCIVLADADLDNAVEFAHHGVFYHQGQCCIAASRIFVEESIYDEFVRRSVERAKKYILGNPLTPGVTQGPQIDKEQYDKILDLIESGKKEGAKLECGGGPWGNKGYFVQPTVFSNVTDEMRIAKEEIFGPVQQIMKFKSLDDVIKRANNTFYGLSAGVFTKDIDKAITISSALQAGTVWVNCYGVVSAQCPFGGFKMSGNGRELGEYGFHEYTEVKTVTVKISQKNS
Active calls of the source: *; ? = inconclusive; nt = not tested or not shown; [ ] = remark or other dose. Most compounds without a hit are left out; they make up all but 9% or so of the library. Unless noted, the call rests on the fitted dose curve; in most records, active means well fitted curve in the direction sought with a large enough effect; inconclusive means small, poorly fitted or top-dose-only effect, or another doubt; inactive means no such curve, though single readings can be large; an effect the other way counts as inactive or inconclusive. Unless noted, on the % scale 0 is the no-effect control and ±100 the full control effect; potency means the concentration at half of the fitted maximal effect.

SMILES	KinaseGlo FLuc	HPGD inh	LMNA splice mod	IMPase Li cell	ALDH1A1 inh
CN(CC(=O)NCc1ccccc1Cl)CC(=O)Nc1cccc(F)c1	-1%	nt	nt	1%	-2%
Cc1ccc(S(=O)(=O)Nc2cc(C(C)C)c(O)cc2C)cc1	5%	-8%	?	26%[38.3 µM]	2µM*
CC[n+]1ccc(C[n+]2ccccc2)c2ccccc21	-1%	?	16%	3%	19µM*
COCc1ccc(CN2CCCC(CO)(Cc3cccc(Cl)c3)C2)o1 (stereo not given)	-3%	nt	10%[46 µM]	17%	8.9µM*
CC(C)(C)NC(=S)NC(=O)C12CC3CCC(CC(C3)C1)C2	-1%	0%	4%	0%	?
CC(=O)[C@@H]1[C@H]2[C@H](C(=O)[C@H]3OC[C@@H]2O3)[C@H]2C=Cc3ccccc3N21	?	-25%	nt	352%	25µM*
C#CCOCCOCCOCCNc1nc(N2CCN(C(=O)[C@H](Cc3cc4ccccc4[nH]3)n3cc([C@@H](N)C(C)CC)nn3)CC2)nc(N2CCN(C(=O)[C@H](Cc3cc4ccccc4[nH]3)n3cc([C@@H](N)CC(C)C)nn3)CC2)n1 (stereo not given in full)	nt	nt	nt	0%	-2%
O=C(c1cc2ccccc2cc1OCC(O)CN1CCCCC1)N1CCCCC1 (stereo not given)	4%	11µM*	3%	16%[38.3 µM]	?
Cc1nc(NCc2ccccc2)c2nc(-c3ccccc3)n(CC3CCN(C)CC3)c2n1	0%	-23%	nt	-6%	-14%
O=C(/C=C/c1ccc(O)c(O)c1)OCCc1ccccc1	-4%	?	?	20%	?
CCCCCCN(C(=O)CCCCCN1C(=O)NC(C2CC2)C(C(=O)OCc2ccccc2)=C1C)C(C(=O)NCCCC)c1ccc(OCC(=O)OC)c(C(=O)OC)c1 (stereo not given)	-3%	-17%	nt	11%	13µM*
COc1cc(/C=C/C(=O)N2CCCCC2=O)cc(OC)c1OC	2%	-7%	nt	13%	?
O=[N+]([O-])c1ccc(/C=N/n2c(COc3ccccc3)n[nH]c2=S)cc1	-1%	5µM*	4%	-9%[38.3 µM]	28µM*
Fc1ccccc1/C=C1\CCCC2=C1NC(=S)NC2c1ccccc1F (stereo not given)	4%	nt	?	20%	0.79µM*
CCCSc1nnc(-c2cnn(-c3ccccc3)c2-n2cccc2)n1C	0%	18µM*	20%	33%[38.3 µM]	?
O=CNc1ncn[nH]1	-1%[7.66 µM]	-7%	nt	14%	5%[13.5 µM]
CC1=C(C(=O)OCC2CCCO2)C(c2ccccc2)C2=C(CC(C)(C)CC2=O)N1 (stereo not given)	3%	nt	-4%[46 µM]	0%	?
Cc1ccc(CNC(=O)CCCN2C(=O)c3cccnc3Oc3ccc(Cl)cc32)cc1	nt	nt	-1%[46 µM]	nt	nt
CC(C)CN1CCNC(=O)C1CC(=O)NCCCN1CCCc2ccccc21 (stereo not given)	-4%	nt	nt	10%	-15%
O=C(/C=C/c1ccc([N+](=O)[O-])cc1)Nc1cccnc1	?	-24%	10%	-1%[38.3 µM]	8.9µM*
COc1cc(SC)ccc1C(=O)NCCOc1ccc(C)c(C)c1	-3%	-5%	?	7%	-7%
COc1ccccc1NS(=O)(=O)c1cc(NC(=S)NCCN2CCOCC2)ccc1N1CCOCC1	3%	18µM*	-10%	2%	25µM*
CCC(C)(C)n1nnnc1CN1CCC(c2nc3ccc(C)cc3[nH]2)CC1	3%	-1%	-8%	10%[38.3 µM]	10µM*
COc1ccc(N=C/C=C2/C=C(c3ccccc3)OC(C)(C)O2)cc1	-3%	nt	?	17%	1.4µM*
S=C(NCc1ccc(Cl)cc1)Nc1ccc(Cl)cc1Cl	-2%	-2%	15%	8%	6%
SMILES	KinaseGlo FLuc	HPGD inh	LMNA splice mod	IMPase Li cell	ALDH1A1 inh
Cc1ccc(SCc2noc(C(=O)NC(C)C)c2C(=O)O)cc1C	1%	-14%	?	-5%[38.3 µM]	?
COc1ccccc1OCCC(=O)OCC(=O)Nc1cc(S(=O)(=O)N2CCOCC2)ccc1Cl	-4%	nt	-3%[46 µM]	0%	6.3µM*
CCN1CCN(C(c2cccs2)C(C)NC(=O)c2cccnc2)CC1 (stereo not given)	-3%	-8%	3%	-1%[38.3 µM]	3%
COc1ccc(NC(=S)NC(NC(=O)c2ccc(Cl)cc2Cl)C(Cl)(Cl)Cl)c([N+](=O)[O-])c1 (stereo not given)	-2%	-18%	?	33%[38.3 µM]	22µM*
Cc1nc2nc(-c3ccc(Cl)cc3)[nH]n2c(=O)c1C	-9%	-13%	4%	-3%[38.3 µM]	3%
COC(=O)C(NC(=O)c1ccccc1Cl)(Nc1ncc(S(=O)(=O)c2ccc([N+](=O)[O-])cc2)s1)C(F)(F)F (stereo not given)	19%	-6%	-9%	30%[38.3 µM]	10%
Cc1ccc2cc(CN(CC3CCCO3)C(=S)NCc3ccco3)c(=O)[nH]c2c1 (stereo not given)	-6%	nt	?	12%	3.5µM*
C[C@@H]1O[C@H](O[C@@H]2\C=C/C=C\C=C/C=C\C[C@H](C)OC(=O)/C=C\[C@H]3O[C@@H]3C[C@H](O)C[C@]3(O)C[C@@H](O)[C@@H](C(=O)O)[C@H](C2)O3)[C@@H](O)[C@H](N)[C@@H]1O (stereo in doubt)	3%[17.1 µM]	0%	-12%	3%	-1%[20.9 µM]
O=C1CC(C2CCCO2)C(=O)N1c1ccc(Cl)c(Cl)c1 (stereo not given)	-1%	nt	-6%[46 µM]	14%	-7%
COc1ccc(C(=O)C2CCCN(C(=O)CCc3scnc3C)C2)c(C)c1 (stereo not given)	-8%	nt	-27%[46 µM]	-2%	?
Cc1cc(C)c(O)c(Cc2cccc(Cc3cc(C)cc(C)c3O)c2O)c1	-4%[7.66 µM]	-6%	nt	-2%	1%[13.5 µM]
Cc1cc(C(=O)NNC(=S)NCc2ccco2)n(C)n1	7%	-22%	-2%	7%	?
O=S(=O)(NCCCc1ccccc1)c1ccccc1	-2%	-10%	3%	20%[38.3 µM]	?
CN(C)c1nc(N)nc(CSc2ncc(Cl)cc2Cl)n1	-3%	8.9µM*	7%	25%[38.3 µM]	-9%
CCOC(=O)C1=C(c2ccccc2)NC(=O)NC1c1cc(Br)c(O)c(OC)c1 (stereo not given)	3%	nt	nt	6%	22µM*
CNc1nc(SC)nc(N(C)C#N)n1	1%	nt	?	3%	3%
CCn1c(C(=O)NCc2cccnc2)cc2sc(Cl)cc21	3%	16µM*	-4%	0%	-4%
CCOc1ccc(NC(=O)COC(=O)c2c(OC)cccc2OC)cc1	1%	-26%	1%	6%	28µM*
O=C(NCc1cccc(CNC(=O)c2ccco2)c1)c1ccco1	-8%	14µM*	-10%	-16%[38.3 µM]	?
CCC(C)N(C)C(=O)c1cc2ccccc2c(-c2ccccc2Cl)n1 (stereo not given)	-9%	-21%	-13%	18%	-4%
CCN(CC)CCCCCOc1ccccc1OC	-5%	-8%	5%	15%[38.3 µM]	0.028µM*
CCOC(=O)CC(=O)CSc1ccc2nnc(-c3ccc(C)cc3)n2n1	-6%	13µM*	10%	-8%[38.3 µM]	-10%
Cc1ccc(S(=O)(=O)N2CCCC(C(=O)N(Cc3cccs3)C3CC3)C2)cc1 (stereo not given)	1%	-6%	?	34%[38.3 µM]	7.1µM*
C=CCn1c(SCC(=O)Nc2cccc3ccccc23)nnc1-c1cnccn1	-1%	-14%	2%	0%[38.3 µM]	5%
COc1ccc(C(=O)N2CCC3(CC2)CN(c2ccccc2)C3)cc1	-2%	-7%	nt	0%	-16%
COc1cccc(-c2csc(N3CCN(C(=S)Nc4ccc(Cl)cc4)CC3)n2)c1	-1%	-21%	-11%	19%[38.3 µM]	0.089µM*
Cc1ccc(-n2c(=O)c3c(C)c(C(=O)N(C)C)sc3n(CC(=O)C(C)(C)C)c2=O)cc1C	nt	nt	-12%[46 µM]	nt	nt
O=c1sc(N2CCN(c3ccc(F)cc3)CC2)nc2ccsc12	-1%	-27%	5%	22µM*	?
Cc1ccc(S(=O)(=O)N[C@H](CN)C(=O)O)cc1	-3%[7.66 µM]	-1%	nt	-2%	6%[13.5 µM]
